# Results filed as inconclusive are left out. The source made the active and inactive calls. Rule as the data show it, unless noted: active = inhibition above about 80%; inactive = the rest.
# Legend:
# [1] = SU-DIPG-XXV glioma cell viability, MIPE5.0 library, qHTS (AID 1347068; cut-off not given, nearly all actives have IC50 up to about 30 µM)
# [2] = LFS_MB_P medulloblastoma growth inhibition, cell-based, chromothripsis tumors, cisplatin or BGB combos (AID 1671449); settings: LFS_MB_P medulloblastoma cells;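 also: cells exposed for 96 hours; 0% = vehicle DMSO and 100% = killing by high DMSO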
# [3] = HDN33 neuroblastoma growth inhibition, cell-based, chromothripsis tumors, cisplatin or BGB combos (AID 1671450); settings: HDN33 neuroblastoma cells, stronger effect = higher value;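 also: cells exposed to compound for four days; 0% = vehicle DMSO and 100% = cell killing by high DMSO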
# [4] = ICB984 medulloblastoma cell growth inhibition, synergistic combos for chromothripsis tumors, cisplatin or BGB combos (AID 1671451; call rule not given here;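 also: cells exposed for 96 hours before readout; 0% = vehicle DMSO and 100% = killing by high DMSO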); settings: ICB984 medulloblastoma cells, drug combinations, stronger effect = higher value
# [5] = LFS_MB_1R medulloblastoma cell growth inhibition, synergistic combos for chromothripsis tumors, cisplatin or BGB combos (AID 1671452); settings: LFS_MB_1R medulloblastoma cells, stronger effect = higher value;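 also: cells exposed for 96 hours before readout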
# [6] = HTB85 osteosarcoma cell growth inhibition, synergistic combos for chromothripsis tumors, BGB or cisplatin IC20 combos (AID 1671453); settings: HTB85 osteosarcoma cells, drug combinations, stronger effect = higher value;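 also: cells exposed for 96 hours before readout; 0% = vehicle DMSO and 100% = high DMSO killing control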
# [7] = CRL2098 osteosarcoma cell growth inhibition, synergistic combos for chromothripsis tumors, BGB or cisplatin IC20 combos (AID 1671454); settings: CRL2098 osteosarcoma cells, drug combinations, stronger effect = higher value;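 also: cells exposed for 96 h before readout; 0% = vehicle DMSO and 100% = killing by high DMSO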
# [8] = HD-MB03 medulloblastoma cell growth inhibition, synergistic combos for chromothripsis tumors, BGB or cisplatin IC20 combos (AID 1671455; in the data active = inhibition above about 83%;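 also: 0% = vehicle DMSO and 100% = high DMSO as cytotoxic control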); settings: HD-MB03 medulloblastoma cells, stronger effect = higher value
# [9] = UWB1.289 ovarian carcinoma cell growth inhibition, synergistic combos for chromothripsis tumors, BGB or cisplatin combos (AID 1671456); settings: UWB1.289 ovarian carcinoma cells, stronger effect = higher value;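 also: cells exposed to compound for four days; 0% = vehicle DMSO and 100% = killing by high DMSO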
# [10] = LFS_MB_2R medulloblastoma cell growth inhibition, synergistic combos for chromothripsis tumors, cisplatin combos (AID 1671457); settings: LFS_MB_2R medulloblastoma cells, stronger effect = higher value;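 also: cells exposed to compound for four days before readout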
# [11] = MDA-MB-436 breast carcinoma cell growth inhibition, synergistic combos for chromothripsis tumors, BGB or cisplatin combos (AID 1671458; call rule not given here;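 also: cells exposed for 96 hours; 0% = vehicle DMSO and 100% = killing by high DMSO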); settings: MDA-MB-436 breast carcinoma growth inhibition, drug combinations, stronger effect = higher value
# [12] = UWB1.289_BRCA1 ovarian cancer growth, cell-based, BGB or cisplatin combinations (AID 1671459); settings: UWB1.289 BRCA1 ovarian carcinoma, drug combinations, stronger effect = higher value
# [13] = human astrocyte viability loss, single and combined drugs, cytotoxicity control for chromothriptic childhood tumor combination screen, cell-based, BGB or cisplatin IC20 combos (AID 1671460); settings: Human astrocytes, drug combinations, stronger effect = higher value;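 also: cells exposed to compounds for 96 hours before viability readout; 0% = vehicle and 100% = killing control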
# [14] = growth inhibition of BT084 medulloblastoma cells, cell-based, ICGC_MB145, cisplatin and BGB IC40 combos (AID 1671461); settings: drug combinations, stronger effect = higher value;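 also: cells exposed to drugs for 96 hours; 0% = vehicle DMSO and 100% = high DMSO full killing control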
# [15] = growth inhibition of RCMB18 medulloblastoma cells, cell-based, cisplatin and BGB IC40 combos (AID 1671462); settings: stronger effect = higher value;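 also: cells exposed to compound for four days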
# [16] = growth inhibition of CRL1545 osteosarcoma cells, cell-based, cisplatin and BGB IC20 combos (AID 1671464); settings: stronger effect = higher value;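 also: cells exposed to compound for 96 hours before readout; 0% = vehicle DMSO and 100% = high DMSO killing control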
# [17] = sensitizers of A549 cells to miR-34 induction, primary screen, imaging, A549 dox-inducible miR-34, nuclei and caspase counts (AID 1347080;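 active = compounds whose cell count with miR-34 switched on is under 0.7 times the count with it off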); settings: A549 miR-34 inducible, Hoechst nuclei count, 48 h
# [18] = measured here: combination with BGB IC40, at 0.05 µM
# [19] = measured here: with BGB IC20 combination, at 0.5 µM
# [20] = measured here: with cisplatin IC20 combination, at 0.5 µM
# [21] = measured here: combination with cisplatin, at 0.5 µM
# [22] = measured here: combination with cisplatin, at 5 µM
# [23] = stronger effect = lower value, cell number ratio, induced over uninduced
# [24] = measured here: relative caspase fold change +Dox/-Dox
# [25] = measured here: total cells with miR-34 induction, stronger effect = lower value
# [26] = measured here: total cells without miR-34 induction
structure (smiles),measurement,setting,value
NCCOc1cc(C(=O)Nc2cc(OCCN)c3ccccc3n2)nc(C(=O)Nc2cc(OCCN)c3ccccc3n2)c1,outcome,[1],inactive
same,inhibition,"[2]; at 0.5 µM, stronger effect = higher value",2.22% (inactive)
same,inhibition,"[2]; measured here: combination with BGB IC20, at 0.005 µM",-38.8%
same,inhibition,"[2]; measured here: combination with BGB IC40, at 0.005 µM",62.7%
same,inhibition,[2]; [18],-24.9%
same,inhibition,"[2]; measured here: combination with cisplatin, at 0.5 µM, stronger effect = higher value",12.8%
same,inhibition,"[2]; measured here: combination with cisplatin, at 5 µM, stronger effect = higher value",-64.9%
same,inhibition,"[3]; BGB combo, at 5 µM",-54.1%
same,inhibition,[3]; at 0.5 µM,-9.7% (inactive)
same,inhibition,"[3]; cisplatin combo, at 5 µM",-17.5%
same,inhibition,[3]; [19],-37.5%
same,inhibition,[3]; [20],8.64%
same,inhibition,"[3]; single agent, at 5 µM",-33.3%
same,inhibition,"[4]; BGB IC20 combo, at 0.005 µM",-1.03%
same,inhibition,"[4]; BGB IC40 combo, at 0.005 µM",-1.14%
same,inhibition,"[4]; BGB IC40 combo, at 0.05 µM",41.5%
same,inhibition,[4]; at 0.5 µM,-7.14% (inactive)
same,inhibition,"[4]; cisplatin combo, at 0.05 µM",38.8%
same,inhibition,"[4]; cisplatin combo, at 0.5 µM",5%
same,inhibition,"[4]; cisplatin combo, at 5 µM",-7.59%
same,inhibition,"[4]; measured here: 5 uM single agent, at 5 µM",-6.04%
same,inhibition,[5]; at 0.5 µM,-45.4% (inactive)
same,inhibition,[5]; [18],-42.8%
same,inhibition,[5]; [21],-52.8%
same,inhibition,[5]; [22],-9.07%
same,inhibition,[6]; at 0.5 µM,-5.41% (inactive)
same,inhibition,"[6]; measured here: with BGB IC20, at 0.5 µM",16.9%
same,inhibition,"[6]; measured here: with BGB IC20, at 5 µM",14.7%
same,inhibition,"[6]; measured here: with cisplatin IC20, at 0.5 µM",-18.6%
same,inhibition,"[6]; measured here: with cisplatin IC20, at 5 µM",11.6%
same,inhibition,"[6]; single agent, at 5 µM",-2.66%
same,inhibition,[7]; at 0.5 µM,-35.9% (inactive)
same,inhibition,"[7]; measured here: combination with BGB at IC20, at 0.5 µM",-36.6%
same,inhibition,"[7]; measured here: combination with cisplatin at IC20, at 0.5 µM",-37.8%
same,inhibition,[8]; at 0.5 µM,-13.1% (inactive)
same,inhibition,"[8]; measured here: combo with BGB at IC20, at 0.5 µM",-12.1%
same,inhibition,"[8]; measured here: combo with cisplatin at IC20, at 0.5 µM",-20.4%
same,inhibition,[9]; at 0.5 µM,-1.71% (inactive)
same,inhibition,"[9]; measured here: inhibition with BGB combination, at 0.05 µM",-20.7%
same,inhibition,"[9]; measured here: inhibition with cisplatin combination, at 0.05 µM",-14.5%
same,inhibition,[10]; at 0.5 µM,-18.8% (inactive)
same,inhibition,[10]; [21],-2.5%
same,inhibition,[10]; [22],-13.9%
same,inhibition,[11]; at 0.5 µM,0.88% (inactive)
same,inhibition,"[11]; measured here: BGB combination, at 0.5 µM",5.33%
same,inhibition,"[11]; measured here: BGB combination, at 5 µM",54.3%
same,inhibition,"[11]; measured here: cisplatin combination, at 0.5 µM",-17.7%
same,inhibition,"[11]; measured here: cisplatin combination, at 5 µM",63.8%
same,inhibition,"[12]; BGB combination, concentration series, at 5 µM",15.3%
same,inhibition,[12]; at 0.5 µM,-6.49% (inactive)
same,inhibition,"[12]; cisplatin combination, concentration series, at 5 µM",19.1%
same,inhibition,[13]; at 0.5 µM,5.8% (inactive)
same,inhibition,"[13]; measured here: combo with BGB IC20, at 0.5 µM",5.26%
same,inhibition,"[13]; measured here: combo with cisplatin IC20, at 0.5 µM",9.36%
same,inhibition,[14]; at 0.5 µM,-11.2% (inactive)
same,inhibition,"[14]; cisplatin combination, at 0.5 µM",-3.81%
same,inhibition,"[14]; cisplatin combination, at 5 µM",-140%
same,inhibition,"[14]; measured here: BGB IC40 combination 0.05 uM, at 0.05 µM",-28.5%
same,inhibition,"[14]; single agent, at 5 µM",-22.2%
same,inhibition,[15]; at 0.5 µM,-16.6% (inactive)
same,inhibition,"[15]; cisplatin combo, at 5 µM",-19.4%
same,inhibition,"[15]; measured here: BGB IC40 combination, at 0.05 µM",-9.5%
same,inhibition,[15]; [21],-38.3%
same,inhibition,"[15]; single agent, at 5 µM",-10.4%
same,inhibition,[16]; at 0.5 µM,11.6% (inactive)
same,inhibition,[16]; [19],-1.76%
same,inhibition,[16]; [20],17%
same,inhibition,"[16]; single agent, at 0.05 µM",-15.4%
same,inhibition,"[16]; single agent, at 5 µM",55%
O=C(O)CC1CCC(c2ccc(-c3ccc(Nc4ccc(C(F)(F)F)nc4)cn3)cc2)CC1 (stereo not drawn),outcome,[1],inactive
C=CC(=O)N[C@H]1CCOC[C@H]1Nc1ncc2cc(-c3c(Cl)c(OC)cc(OC)c3Cl)ccc2n1,outcome,[1],inactive
Cc1nc(-c2ccc(C(F)(F)F)cc2)sc1C(=O)NCc1ccc(OC(C)(C)C(=O)O)cc1,fold change,[17]; [23],0.946 (inactive)
same,fold change,[17]; [24],0.5
same,cell count,[17]; [25],5220
same,cell count,[17]; [26],5520
O=C(Nc1cccc(C(F)(F)F)c1)c1cccc2cc(Oc3cc(CO)ncn3)ccc12,outcome,[1],inactive
CC(C)(C)S(=O)(=O)c1ccc2nccc(Nc3n[nH]c4ccc(F)cc34)c2c1,outcome,[1],inactive
O=C(C(c1ccccc1)c1ccccc1)N1CCN(CC(O)COc2cccc3ncccc23)CC1 (stereo not drawn),outcome,[1],inactive
CCCCCCCCNC(=O)Cc1c(C)n(C(=O)c2ccc(Cl)cc2)c2ccc(OC)cc12,fold change,[17]; [23],1.03 (inactive)
same,fold change,[17]; [24],0.978
same,cell count,[17]; [25],5650
same,cell count,[17]; [26],5490
O=c1[nH]nc2c3c(cccc13)NC(CN1Cc3ccccc3C1)=N2,outcome,[1],inactive

# Reference: PubChem BioAssay
